Experimental data from US20040110161, “Method for detecting mutations in nucleotide sequences” (published 2004).

T1: MutS (Cy5-labeled) (Escherichia coli, UniProt P23909 P23909:1-853)
T1 sequence: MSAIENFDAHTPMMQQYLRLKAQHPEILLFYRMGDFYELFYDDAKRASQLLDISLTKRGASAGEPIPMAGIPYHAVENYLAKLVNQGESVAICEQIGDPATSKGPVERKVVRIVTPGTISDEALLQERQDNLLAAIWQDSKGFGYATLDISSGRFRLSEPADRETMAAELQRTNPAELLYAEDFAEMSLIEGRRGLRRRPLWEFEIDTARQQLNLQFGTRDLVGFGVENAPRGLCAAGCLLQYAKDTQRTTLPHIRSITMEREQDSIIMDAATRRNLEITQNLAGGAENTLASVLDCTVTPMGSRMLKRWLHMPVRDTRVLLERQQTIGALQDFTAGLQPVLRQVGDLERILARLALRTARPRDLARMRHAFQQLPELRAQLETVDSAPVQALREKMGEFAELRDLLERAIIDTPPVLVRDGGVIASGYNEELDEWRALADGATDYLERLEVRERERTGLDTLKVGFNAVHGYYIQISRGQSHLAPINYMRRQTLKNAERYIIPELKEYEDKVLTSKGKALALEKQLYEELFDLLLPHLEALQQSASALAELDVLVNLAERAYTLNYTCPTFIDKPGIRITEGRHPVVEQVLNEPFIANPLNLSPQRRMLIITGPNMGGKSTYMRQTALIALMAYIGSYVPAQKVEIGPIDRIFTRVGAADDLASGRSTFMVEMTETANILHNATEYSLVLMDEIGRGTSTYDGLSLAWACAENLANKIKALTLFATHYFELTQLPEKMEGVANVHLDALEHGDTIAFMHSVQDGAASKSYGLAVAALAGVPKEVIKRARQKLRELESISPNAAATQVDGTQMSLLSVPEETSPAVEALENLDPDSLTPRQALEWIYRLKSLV

B1: Rb AT (dsDNA)
DNA 1: AAATAAGATCAAATAAAGGTGAATCTGAGAGCCATGCAA
DNA 2: CCTTGCATGGCTCTCAGATTCACCTTTATTTGATCTTAT
B2: Met AT (dsDNA)
DNA 1: AACTATAGTATTCTTTATCATACATGTCTCTGGCAAGAC
DNA 2: TGGTCTTGCCAGAGACATGTATGATAAAGAATACTATAG
B3: Brc AT (dsDNA)
DNA 1: AAATGTTATTACGGCTAATTGTGCTCACTGTACTTGGAA
DNA 2: CATTCCAAGTACAGTGAGCACAATTAGCCGTAATAACAT
B4: p53 AT (dsDNA)
DNA 1: AAAGTTCCTGCATGGGCGGCATGAACCGGAGGCCCATC
DNA 2: AGGATGGGCCTCCGGTTCATGCCGCCCATGCAGGAACT
B5: bcl AT (dsDNA)
DNA 1: AAGGTCGCGGGATGCGGCTGGATGGGGCGTGTGCCCGGG
DNA 2: AGCCCGGGCACACGCCCCATCCAGCCGCATCCCGCGACC
B6: MSH AT (dsDNA)
DNA 1: AACCTTTCTCCAAAATGGCTGGTCGTACATATGGAACAG
DNA 2: ACCTGTTCCATATGTACGACCAGCCATTTTGGAGAAAGG
B7: APC AT (dsDNA)
DNA 1: AAGATCTTCAGCTGACCTAGTTCCAATCTTTTCTTTTAT
DNA 2: AAATAAAAGAAAAGATTGGAACTAGGTCAGCTGAAGATC

molecular target: T1, MutS (Cy5-labeled); experiment: agarose chip; conditions: tags: Cy5 nonspecific amine label; also Gene Check unlabeled in EMSA; label: 5'-biotin, 5'-Cy3

First: B1
Second: B2
The binding signal of the first is higher: 59.6 fluorescence units for the first, 46.3 fluorescence units for the second.

Going from B3 to B4, the binding signal falls from 52.4 fluorescence units to 48.7 fluorescence units.

Going from B5 to B6, the binding signal falls from 51.2 fluorescence units to 45.9 fluorescence units.

B7 gave a binding signal of 40.5 fluorescence units.
